Tau fluor counter – counter-screen for tau fibril formation inhibitors. tau K18 P301L Alexa594 fluorescence, heparin fibrillization. Potency, µM (titrated, usually from 57.7 µM), for the others: top-dose activity change, negative = decrease. 280,000 compounds, 0.93% hits. AID 1463; further: nearly all actives have a fitted effect of over 55% in size
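Human tau K18 P301L (15 uM unlabeled, 0.24 uM Alexa 594-labeled) in 100 mM sodium acetate pH 7 with 20 uM heparin, 6 hr at 37 C. ThT 30 uM added, 1 hr ambient; Alexa 594 FP and total fluorescence read at 555/632 nm.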
NPSR antagonist – blocks cAMP signaling of the human neuropeptide S receptor; CHO-NPSR cells, cAMP TR-FRET, antagonist mode; Potency, µM (doses to about 38.3 µM), for inactives: at the highest dose activity change, negative = inhibition, usual class: inhibitors; 220,000 compounds, 1% hits; further: nearly all actives have a fitted effect of over 50% in size
Target sequence (Q6W5P4 whole entry, looked up): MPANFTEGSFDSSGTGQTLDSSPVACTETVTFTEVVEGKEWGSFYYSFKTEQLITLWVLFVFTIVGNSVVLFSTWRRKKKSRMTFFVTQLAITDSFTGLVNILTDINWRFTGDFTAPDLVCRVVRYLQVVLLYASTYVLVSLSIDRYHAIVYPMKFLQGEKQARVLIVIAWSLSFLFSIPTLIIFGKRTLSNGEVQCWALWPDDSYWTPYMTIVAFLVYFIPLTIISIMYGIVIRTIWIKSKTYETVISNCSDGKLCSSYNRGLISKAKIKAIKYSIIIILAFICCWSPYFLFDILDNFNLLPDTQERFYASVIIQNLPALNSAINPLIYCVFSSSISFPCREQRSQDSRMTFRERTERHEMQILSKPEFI
Luc counter – blocks Kinase-Glo luciferase, a counter-screen artifact. AID 1379. Kinase-Glo luciferase, ATP luminescence, 8 min. Potency, µM (highest dose often 38.3 µM), for inactives: top-dose activity change, negative = inhibition, hits mostly inhibitors. 200,000 compounds, 0.28% hits; further: nearly all actives have a fitted effect of over 60% in size
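Compounds were added to a substrate mix at pH 7.2 (50 mM imidazole, 10 uM ATP, within the enzyme's linear range), followed by Kinase-Glo detection reagent; luminescence was measured after 8 minutes at ambient temperature.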
Tau fibril FP – tau fibrillization inhibition (FP); Potency, µM (series often up to 57.7 µM), for inactives: top-dose activity, negative = inhibition, most hits filed as inhibitors; P10636; 280,000 compounds, 0.39% hits; K18 P301L tau heparin fibrillization, Alexa594 FP, 6 h; AID 1468; further: nearly all actives have a fitted effect of over 55% in size
Target sequence (P10636 561-689 P618L limits assumed): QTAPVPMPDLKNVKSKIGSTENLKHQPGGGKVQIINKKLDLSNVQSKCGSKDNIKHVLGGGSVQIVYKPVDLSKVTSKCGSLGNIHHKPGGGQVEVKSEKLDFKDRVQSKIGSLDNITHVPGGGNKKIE
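Human tau K18 […] P301L fragment, 15 uM unlabeled plus 0.24 uM Alexa 594-labeled tau (final), with compound and 20 uM heparin in 100 mM sodium acetate pH 7; 6 hr at 37 C, then Alexa 594 FP read.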
Tau ThT inhib – tau fibrillization inhibition (ThT binding); 270,000 compounds, 2.1% hits; P10636; recombinant tau K18 P301L, heparin-induced fibrillization, ThT fluorescence; Potency, µM (highest dose often 57.4 µM), inactives show at the highest dose activity, negative = inhibition, hits mostly inhibitors; AID 1460; further: nearly all actives have a fitted effect of over 55% in size
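ThT emission at 510 nm, taken 1 hr after adding 30 uM dye, quantifies aggregates formed when 20 uM heparin acts on human tau K18 P301L for 6 hr at 37 C.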
Active calls of the source: *; ? = inconclusive; / = no result shown; [ ] = remark or other dose. Compounds with a hit are over-represented: about 3.3% of the library has one in this group of screens. The call rests on the fitted dose curve; in most records, active means well fitted curve in the direction sought with a large enough effect; inconclusive means small, poorly fitted or top-dose-only effect, or another doubt; inactive means no such curve, though single readings can be large; an effect the other way counts as inactive or inconclusive. On the % scale 0 is the no-effect control and ±100 the full control effect; potency means the concentration at half of the fitted maximal effect.

SMILES | Tau fluor counter | NPSR antagonist | Luc counter | Tau fibril FP | Tau ThT inhib
COC(=O)[C@@H]1C[C@H]1[C@@H](NC(=O)c1cc(C)nn1C)c1ccccc1 | 3% | / | -3% | 7% | 4%
CC1(OC(=O)C2CCCC2)C(=O)C=C2C=C3CCCCN3C=C2C1=O (stereo unspecified) | -7%[11.6 µM] | 11% | -2%[7.66 µM] | 2%[11.6 µM] | ?
COc1cc([N+](=O)[O-])ccc1NC(=O)Oc1ccc(NC(C)=O)cc1 | -5% | -8% | / | 0% | -9%
COCCCNc1oc(-c2ccc(COc3ccc(Cl)cc3)o2)nc1C#N | 11µM*[quencher] | / | / | ? | ?
CCc1ccc(/C=C2/SC(N3CCOCC3)=NC2=O)cc1 | 1% | -6% | / | 7% | -8%
Cn1c(=O)c(=O)n(C)c2cc(NC(=O)c3cccc(F)c3)c(Cl)cc21 | -16% | / | / | -14% | ?
CCOC(=O)c1ccc(N=Nc2c(C)c(C#N)c(O)[nH]c2=O)cc1 | -29% | -28% | -4% | -5% | 1.4µM*
COc1ccc(-c2cn[nH]c2-c2ccc(OCc3ccccc3F)cc2O)cc1OC | 13µM*[quencher] | ? | / | ? | -11%
COc1ccc(-c2ccc(NS(=O)(=O)c3cc(C)c(C)cc3C)cc2)nn1 | ? | / | / | ? | -13%
Nc1c(N2CCCC2)cc(Cl)c2nonc12 | -24% | 5%[46.1 µM] | / | ? | 2.8µM*
Cc1ccc(C)c(NC(=S)NC(NC(=O)Cc2cccc3ccccc23)C(Cl)(Cl)Cl)c1 (stereo unspecified) | -10% | 7.9µM* | 8% | ? | -4%
O=C(COc1ccccc1C(=O)N/N=C\c1ccc(O)c(O)c1)N/N=C/c1ccc(O)c(O)c1 | ? | -15%[46.1 µM] | -4% | 10% | 13µM*
CCC1=NNc2cccc3c(OC)ccc1c23 | ? | -9%[46.1 µM] | -21% | ? | 13µM*
O=c1cc(-c2ccc(O)c(-c3c(O)cc(O)c4c(=O)cc(-c5ccc(O)cc5)oc34)c2)oc2cc(O)cc(O)c12 | ? | -11% | -2% | ? | 14µM*
CCN1/C(=C\C(C)=O)Sc2ccc(OC)cc21 | -11% | -5%[46.1 µM] | -3% | -4% | -14%
Cc1ccc2nc(/C(C#N)=C\c3ccc([N+](=O)[O-])o3)[nH]c2c1 | 13µM*[quencher] | 10µM* | -4% | ? | 8.9µM*
Brc1ccc(-c2nc3ccccc3s2)s1 | -8% | 13µM* | -29% | -3% | ?
CCCC(=O)N1c2ccccc2C(=C2SC(C(=O)OC)=C(C(=O)OC)S2)C(=S)C1(C)C | ? | -55% | -3% | ? | 2.2µM*
O=C(O)Cc1sc(N/N=C\c2ccccc2)nc1-c1ccccc1 | ? | -13% | -4% | ? | 10µM*
COC(=O)c1ccc(NC(=O)CSc2nc3ccc(OC)cc3[nH]2)cc1 | -27% | / | / | -1% | ?
Cc1ccc(C(=O)Nc2ccc(-c3nc4ccccc4o3)cc2)cc1Cl | ? | / | / | -19% | -16%
CC(C)c1ccc(/C=C(\C#N)c2nc(-c3ccc(O)cc3)cs2)cc1 | 8.9µM*[quencher] | / | / | 13µM* | 7.9µM*
CN(CC(=O)Nc1cccc(C(F)(F)F)c1)S(=O)(=O)c1ccc2[nH]c3c(c2c1)CCCC3 | 25µM*[quencher] | / | / | ? | -8%
CCn1c(C)nc2cc(C(=O)N/N=C/c3cccc(OC)c3O)ccc21 | -25% | -5% | 2% | 4% | ?
Cc1ccc(-c2nc(-c3ccccn3)no2)cc1Cl | -20% | -9%[46.1 µM] | 11µM* | -3% | ?
SMILES | Tau fluor counter | NPSR antagonist | Luc counter | Tau fibril FP | Tau ThT inhib
Cc1ccc2nc(-c3ccccn3)oc2c1 | 1% | 14%[46.1 µM] | 13µM* | 0% | -9%
N/C(=N\OC(=O)c1cccc([N+](=O)[O-])c1)c1ccccn1 | 0% | -2% | 13µM* | 2% | -22%
COc1ccc2nc(/C(C#N)=C\c3ccc(Oc4ccc([N+](=O)[O-])cn4)cc3)[nH]c2c1 | ? | -25% | -1% | -13% | 5µM*
Clc1ccccc1-c1nnc(COc2ccccc2)o1 | -24% | / | / | -9% | -15%
CCOC(=O)c1c(N)sc2c1CCCC2 | -17% | -5%[46.1 µM] | -2% | ? | ?
Cc1ccc2nc3sc(C(=O)Nc4ccc(N5CCOCC5)cc4)c(N)c3cc2c1 | ? | 1%[46.1 µM] | 2% | 10% | 2µM*
CN(C)C(=S)SC(=S)N(C)C | -1% | / | 3%[39.9 µM] | -5% | -10%
COc1ccccc1N1CCN(c2ccc(-c3ccccc3)nn2)CC1 | -26% | 21%[46.1 µM] | 8.9µM* | 2% | ?
COc1cc2[nH]c(=O)n(CCCC(=O)NCc3ccccc3Cl)c(=O)c2cc1OC | 1% | / | / | -5% | -3%
COc1ccc2c(c1)CC1c3c(cc4c(c3-2)OCO4)CC[N+]1(C)[O-] (stereo unspecified) | 10% | 24% | / | 1% | -15%
O=C(CCC(=O)Nc1ccccc1)N/N=C/C=C/c1ccccc1 | 0% | 2% | -1% | -1% | -3%
N#CC1=C(N)C2=CCCC[C@H]2[C@H](c2ccc(Br)cc2)C1(C#N)C#N | ? | -16%[46.1 µM] | 1% | ? | 14µM*
C/C(=N\Nc1nc2c(s1)CCCC2)c1ccccc1 | ? | -19%[46.1 µM] | -5% | -9% | 14µM*
CS(=O)(=O)Nc1cccc(-c2nc(Nc3ccc(F)cc3)c3ccccc3n2)c1 | ? | / | -2% | ? | 13%
S=C(Nc1ccc(Nc2ccccc2)cc1)NC1CCCCCC1 | 10µM*[quencher] | -31% | 2% | 9% | -16%
CN1CCc2nc3sc(C(=O)Nc4ccccc4OC(F)(F)F)c(N)c3cc2C1 | -26% | / | / | -7% | -8%
O=C(NNc1ccc(O)cc1)c1ccc(Br)cc1 | ? | -2% | -2% | ? | 16µM*
COc1cccc(-n2cc(C(=O)NCCc3cccc(C)c3)c3ccccc3c2=O)c1 | -8% | / | / | -2% | -2%
CCOc1ccc(NC(=O)Cn2c(=O)n(Cc3ccc(C(=O)NCc4ccc5c(c4)OCO5)cc3)c(=O)c3ccccc32)cc1 | -21% | / | / | 28µM* | -3%
O=C1N=C(N2CCOCC2)S/C1=C\c1ccncc1 | 1% | -15% | / | -1% | -6%
